These results are taken from PubChem BioAssay (Tox21).

For test [1], the target named is Acetylcholinesterase (Homo sapiens) (UniProt P22303). Kind of test: Acetylcholinesterase (AChE) small molecule antagonists: colormetric cell-based qHTS assay (AID 1347395; calls by dose curve; note: nearly all actives have a fitted effect of over 30% in size). In short, it runs like this:
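Homogeneous whole-cell format. SH-SY5Y cells seeded overnight, dosed with compound (30 min, 37 C, 5% CO2), then given DTNB/acetylthiocholine cocktail for 90 min at 37 C; colorimetric signal.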

Test [2] shares this target. Kind of test: Acetylcholinesterase (AChE) small molecule antagonists: enzyme-based qHTS assay (AID 1347397; calls by dose curve; note: nearly all actives have a fitted effect of over 55% in size; note: potency is the fitted concentration of half-maximal effect). The following applies: Potency: AChE enzyme activity inhibition. In short, it runs like this: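 Colorimetric DTNB read-out of thiocholine released from acetylthiocholine by recombinant human AChE (50 mU/mL as dispensed). Compounds were preincubated 30 min at RT before substrate/DTNB addition, with a 10 min RT reaction.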
(In general: In qHTS, concentration-response curves come from the screen itself.)

Test [3] shares this target. Briefly: Acetylcholinesterase (AChE) small molecule antagonists: fluorescence cell-based qHTS assay (AID 1347398; calls by dose curve; note: nearly all actives have a fitted effect of over 50% in size; note: potency is the fitted concentration of half-maximal effect). As to conditions: Potency: AChE activity. In short, it runs like this: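 SH-SY5Y, 2,000 cells/well, attached overnight; cmpd 30 min 37 C; acetylthiocholine/Thiolite Green cocktail 40 min RT; fluorescence Ex/Em 490/520 nm.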
For test [4] the target is unchanged. Briefly: Acetylcholinesterase (AChE) small molecule antagonists: enzyme-based qHTS assay with human liver microsomes (AID 1347399; calls by dose curve; note: nearly all actives have a fitted effect of over 60% in size). The following applies: Potency: qHTS inhibition. In short, it runs like this: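 Recombinant human AChE (50 mU/mL in the enzyme mix) and human liver microsomes (0.25 mg/mL final) were preincubated with compound and NADPH (0.25 mg/mL final) for 30 min at 37 C. Acetylthiocholine/DTNB was then added; thiocholine was read colorimetrically after 10 min at room temperature.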

Test [5] concerns the target Cytochrome P450 2D6 (Homo sapiens) (UniProt P10635). Briefly: Cytochrome P450 Family 2 Subfamily D Member 6 (CYP2D6) small molecule antagonists: luciferase reporter qHTS assay (AID 1671196). Note: nearly all actives have a fitted effect of over 50% in size. Note: potency is the fitted concentration of half-maximal effect. In a few lines:
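CYP2D6 activity was followed as luminescence from its luciferin product after a 1 h NADPH-driven reaction at room temperature. Enzyme-substrate mix and compound were pre-incubated for 10 min, and the signal was read 20 min after adding detection reagent.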
(In general: A reporter such as luciferase makes a cellular process visible.)

Test [6] deals with Cytochrome P450 2C19 (Homo sapiens) (UniProt P33261). Briefly: Cytochrome P450 Family 2 Subfamily C Member 19 (CYP2C19) small molecule antagonists: luciferase reporter qHTS assay (AID 1671197). Note: nearly all actives have a fitted effect of over 65% in size. Note: potency is the fitted concentration of half-maximal effect. In a few lines:
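Compounds were tested on CYP2C19 activity via proluciferin conversion to luciferin. The 37C, 1 h reaction followed NADPH addition; detection reagent stopped it.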

In test [7] the target is Cytochrome P450 2C9 (Homo sapiens) (UniProt P11712). Briefly: Cytochrome P450 Family 2 Subfamily C Member 9 (CYP2C9) small molecule antagonists: luciferase reporter qHTS assay (AID 1671198). Note: nearly all actives have a fitted effect of over 50% in size. Note: potency is the fitted concentration of half-maximal effect. In a few lines: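 P450-Glo proluciferin substrate with CYP2C9 enzyme; 10 min RT preincubation, then NADPH regeneration 1 h at 37C; luciferin detection reagent 20 min RT, luminescence in relative luminescence units.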

Test [8] has as its target Voltage-gated inwardly rectifying potassium channel KCNH2 (Homo sapiens) (UniProt Q12809). Briefly: Human Ether-a-go-go-Related Gene (hERG) channel small molecule antagonists: fluorescence cell-based qHTS assay (AID 1671200).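 Note: hERG-expressing U2OS cells given a thallium stimulus after FluxOR II dye loading; series mostly up to about 77 µM; nearly all actives have a fitted effect of over 50% in size.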 In short, it runs like this:
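Thallium served as the potassium surrogate; its influx into dye-loaded U2OS cells carrying the channel was measured by fluorescence over 2 min.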

The target in test [9] is Cytochrome P450 3A4 (Homo sapiens) (UniProt P08684). Kind of test: Cytochrome P450 Family 3 Subfamily A Member 4 (CYP3A4) small molecule antagonists: luciferase reporter qHTS assay (AID 1671201). Note: nearly all actives have a fitted effect of over 50% in size. Note: potency is the fitted concentration of half-maximal effect. In a few lines: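 Relative luminescence units after 20 min with luciferin detection reagent served as read-out. Beforehand, CYP3A4 turned over a proluciferin substrate for 1 h at room temperature with NADPH regeneration, following 10 min compound preincubation.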

For test [10], the target named is Cytochrome P450 1A2 (Homo sapiens) (UniProt P05177). Briefly: Cytochrome P450 Family 1 Subfamily A Member 2 (CYP1A2) small molecule antagonists: luciferase reporter qHTS assay (AID 1671199). Note: nearly all actives have a fitted effect of over 50% in size. Note: potency is the fitted concentration of half-maximal effect. In short, it runs like this:
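Luminescence from luciferin formed by CYP1A2 from a proluciferin substrate, read 20 min after detection reagent. Compound was pre-incubated 10 min with enzyme-substrate, and reaction started with NADPH regeneration solution for 1 h at room temperature; furafylline control.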

Where “and” joins values, the source holds several entries; their conditions need not be identical. Identical values can stand only once. Results filed as inconclusive are left out. Some compounds were tested as several samples or in several runs, with calls that do not always agree. Calls of active or inactive are those of the source. Unless noted, calls come from the whole dose curve; as a rule, active = well fitted curve in the direction sought with a large enough effect in the repeat runs; inconclusive = weak or mixed curves; inactive = no such curve, though single readings can be large; an effect the other way counts as inactive or inconclusive.

Sequence of Cytochrome P450 2C9 (Homo sapiens) (P11712 whole entry, looked up): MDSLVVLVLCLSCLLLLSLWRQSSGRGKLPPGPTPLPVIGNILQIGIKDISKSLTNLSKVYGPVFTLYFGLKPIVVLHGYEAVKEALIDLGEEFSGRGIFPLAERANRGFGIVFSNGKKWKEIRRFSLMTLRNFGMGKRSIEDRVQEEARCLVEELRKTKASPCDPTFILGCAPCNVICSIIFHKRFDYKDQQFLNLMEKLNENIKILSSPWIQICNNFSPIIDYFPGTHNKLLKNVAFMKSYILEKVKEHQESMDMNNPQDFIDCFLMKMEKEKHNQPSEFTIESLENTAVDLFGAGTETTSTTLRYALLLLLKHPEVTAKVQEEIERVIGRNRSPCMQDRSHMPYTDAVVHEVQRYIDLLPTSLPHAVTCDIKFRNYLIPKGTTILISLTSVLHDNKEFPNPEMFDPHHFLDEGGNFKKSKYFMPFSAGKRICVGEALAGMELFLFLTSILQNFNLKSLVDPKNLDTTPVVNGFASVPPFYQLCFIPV
Sequence of Cytochrome P450 2C19 (Homo sapiens) (P33261 whole entry, looked up): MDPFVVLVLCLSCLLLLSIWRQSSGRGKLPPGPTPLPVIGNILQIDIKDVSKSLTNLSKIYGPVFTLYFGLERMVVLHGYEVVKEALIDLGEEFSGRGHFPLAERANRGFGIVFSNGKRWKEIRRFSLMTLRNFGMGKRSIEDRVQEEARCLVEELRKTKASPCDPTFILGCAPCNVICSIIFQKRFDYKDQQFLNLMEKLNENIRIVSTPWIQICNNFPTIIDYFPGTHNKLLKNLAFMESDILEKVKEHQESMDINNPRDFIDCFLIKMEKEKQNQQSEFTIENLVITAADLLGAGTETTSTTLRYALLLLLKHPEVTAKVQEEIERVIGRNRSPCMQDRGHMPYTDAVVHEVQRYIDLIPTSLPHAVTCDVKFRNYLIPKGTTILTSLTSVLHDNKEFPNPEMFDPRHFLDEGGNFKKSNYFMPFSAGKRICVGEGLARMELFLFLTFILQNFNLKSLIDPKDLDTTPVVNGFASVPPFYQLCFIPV
Sequence of Cytochrome P450 1A2 (Homo sapiens) (P05177 whole entry, looked up): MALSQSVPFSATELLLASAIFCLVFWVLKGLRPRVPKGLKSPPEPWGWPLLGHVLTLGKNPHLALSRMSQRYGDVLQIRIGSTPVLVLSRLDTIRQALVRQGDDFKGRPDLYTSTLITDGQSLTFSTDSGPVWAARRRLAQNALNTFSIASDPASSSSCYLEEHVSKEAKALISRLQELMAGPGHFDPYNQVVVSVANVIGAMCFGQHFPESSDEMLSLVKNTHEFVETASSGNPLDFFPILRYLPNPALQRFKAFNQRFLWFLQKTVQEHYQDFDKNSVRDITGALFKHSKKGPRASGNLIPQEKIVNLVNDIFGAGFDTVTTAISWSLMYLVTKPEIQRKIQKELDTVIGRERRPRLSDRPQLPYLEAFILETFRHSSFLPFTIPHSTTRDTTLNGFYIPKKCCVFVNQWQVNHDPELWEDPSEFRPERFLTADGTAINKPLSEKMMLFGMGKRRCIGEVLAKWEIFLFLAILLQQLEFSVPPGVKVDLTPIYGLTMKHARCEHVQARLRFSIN
Sequence of Voltage-gated inwardly rectifying potassium channel KCNH2 (Homo sapiens) (Q12809 whole entry, looked up): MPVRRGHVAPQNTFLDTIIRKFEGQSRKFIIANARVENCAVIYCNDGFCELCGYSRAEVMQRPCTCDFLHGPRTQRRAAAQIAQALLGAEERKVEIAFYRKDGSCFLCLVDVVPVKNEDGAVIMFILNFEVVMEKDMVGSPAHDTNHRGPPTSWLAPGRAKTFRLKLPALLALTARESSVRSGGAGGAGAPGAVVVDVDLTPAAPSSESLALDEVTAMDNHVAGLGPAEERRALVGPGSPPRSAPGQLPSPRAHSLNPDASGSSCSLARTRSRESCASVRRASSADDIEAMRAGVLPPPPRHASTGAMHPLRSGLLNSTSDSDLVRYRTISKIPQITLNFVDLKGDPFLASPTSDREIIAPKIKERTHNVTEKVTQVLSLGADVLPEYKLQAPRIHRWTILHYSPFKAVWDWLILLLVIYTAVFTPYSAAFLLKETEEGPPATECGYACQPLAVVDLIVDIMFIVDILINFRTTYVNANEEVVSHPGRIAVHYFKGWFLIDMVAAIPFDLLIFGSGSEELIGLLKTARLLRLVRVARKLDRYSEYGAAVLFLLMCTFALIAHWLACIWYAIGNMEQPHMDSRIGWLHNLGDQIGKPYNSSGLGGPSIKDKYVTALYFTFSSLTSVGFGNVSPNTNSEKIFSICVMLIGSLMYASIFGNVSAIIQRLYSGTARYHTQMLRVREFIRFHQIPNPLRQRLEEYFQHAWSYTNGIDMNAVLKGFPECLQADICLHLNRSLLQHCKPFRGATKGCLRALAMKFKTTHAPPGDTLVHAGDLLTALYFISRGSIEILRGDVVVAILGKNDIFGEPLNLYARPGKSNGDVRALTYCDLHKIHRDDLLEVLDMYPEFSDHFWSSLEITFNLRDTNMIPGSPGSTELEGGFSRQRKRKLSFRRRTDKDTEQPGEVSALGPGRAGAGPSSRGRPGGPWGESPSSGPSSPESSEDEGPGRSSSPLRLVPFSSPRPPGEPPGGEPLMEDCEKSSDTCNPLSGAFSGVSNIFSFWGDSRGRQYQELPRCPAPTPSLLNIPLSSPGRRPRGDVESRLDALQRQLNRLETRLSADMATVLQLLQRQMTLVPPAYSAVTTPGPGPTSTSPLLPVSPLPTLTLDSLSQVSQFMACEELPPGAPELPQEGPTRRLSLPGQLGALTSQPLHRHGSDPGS
Sequence of Acetylcholinesterase (Homo sapiens) (P22303 whole entry, looked up): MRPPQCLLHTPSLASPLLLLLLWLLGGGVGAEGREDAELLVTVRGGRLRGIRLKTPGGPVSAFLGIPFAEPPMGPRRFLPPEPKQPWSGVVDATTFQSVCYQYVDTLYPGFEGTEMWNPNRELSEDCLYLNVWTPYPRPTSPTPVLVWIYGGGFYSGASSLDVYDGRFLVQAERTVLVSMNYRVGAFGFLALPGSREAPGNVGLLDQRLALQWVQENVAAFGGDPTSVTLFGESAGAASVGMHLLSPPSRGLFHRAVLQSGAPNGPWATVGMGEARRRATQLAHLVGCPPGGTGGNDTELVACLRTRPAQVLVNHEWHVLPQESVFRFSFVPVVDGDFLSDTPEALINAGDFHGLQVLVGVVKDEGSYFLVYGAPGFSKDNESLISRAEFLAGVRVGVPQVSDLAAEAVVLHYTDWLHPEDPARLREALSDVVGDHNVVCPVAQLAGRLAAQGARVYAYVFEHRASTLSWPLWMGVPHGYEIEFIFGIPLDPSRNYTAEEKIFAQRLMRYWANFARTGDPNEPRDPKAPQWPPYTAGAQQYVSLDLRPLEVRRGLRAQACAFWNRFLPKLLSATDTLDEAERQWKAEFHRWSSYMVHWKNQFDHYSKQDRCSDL
Sequence of Cytochrome P450 3A4 (Homo sapiens) (P08684 whole entry, looked up): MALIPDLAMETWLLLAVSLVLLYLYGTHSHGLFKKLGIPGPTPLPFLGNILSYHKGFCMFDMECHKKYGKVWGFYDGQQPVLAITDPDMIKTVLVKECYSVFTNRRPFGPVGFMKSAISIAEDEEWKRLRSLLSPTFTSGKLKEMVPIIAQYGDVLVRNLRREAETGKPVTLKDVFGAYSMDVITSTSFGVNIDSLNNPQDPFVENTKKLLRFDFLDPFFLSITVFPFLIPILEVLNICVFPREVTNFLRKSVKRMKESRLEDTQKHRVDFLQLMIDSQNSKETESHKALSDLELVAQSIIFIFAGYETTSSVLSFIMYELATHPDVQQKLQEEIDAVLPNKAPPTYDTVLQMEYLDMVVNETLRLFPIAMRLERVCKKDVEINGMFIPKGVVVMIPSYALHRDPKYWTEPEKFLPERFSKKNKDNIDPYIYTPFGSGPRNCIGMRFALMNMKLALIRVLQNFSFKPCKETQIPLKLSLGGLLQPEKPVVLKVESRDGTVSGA
Sequence of Cytochrome P450 2D6 (Homo sapiens) (P10635 whole entry, looked up): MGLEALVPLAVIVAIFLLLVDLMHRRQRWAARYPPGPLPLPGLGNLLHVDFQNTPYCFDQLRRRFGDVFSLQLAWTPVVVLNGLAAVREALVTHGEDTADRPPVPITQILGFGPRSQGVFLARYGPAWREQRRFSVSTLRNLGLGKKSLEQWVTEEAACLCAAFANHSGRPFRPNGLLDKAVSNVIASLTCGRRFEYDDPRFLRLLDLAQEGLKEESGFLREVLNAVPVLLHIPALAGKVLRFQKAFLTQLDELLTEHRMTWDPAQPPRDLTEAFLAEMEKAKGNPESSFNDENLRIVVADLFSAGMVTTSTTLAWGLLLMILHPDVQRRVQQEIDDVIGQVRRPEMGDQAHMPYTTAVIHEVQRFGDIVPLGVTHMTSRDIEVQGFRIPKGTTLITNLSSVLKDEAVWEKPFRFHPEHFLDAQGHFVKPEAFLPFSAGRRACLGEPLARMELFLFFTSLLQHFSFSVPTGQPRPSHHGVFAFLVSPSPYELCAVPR

With `CCCCCc1cc(O)cc(O)c1`, the Potency entry in test [1], in test [2], in test [3], in [4] and in test [8] was “inactive” each time. The Potency in test [5] was 10.1 µM (active) and 31.7 µM (active); in test [6], 3.57 µM (active) and 6.33 µM (active); in test [7], 11.3 µM (active) and 31.7 µM (active); in [9], 5.05 µM (active) and 22.4 µM (active).
With `C=CC(=O)OCCO`, the Potency entry in test [1], in test [2], in [3], in test [4], in [5] and in test [6] was “inactive” each time. For the same compound, the Potency result in [7], in test [8] and in test [9] was “inactive” throughout.
In the case of `CCCCCCOC(=O)c1ccccc1C(=O)OCCCCCC`, the Potency result in [1], in test [2], in test [3], in [4], in test [5] and in test [8] was “inactive” in each case. The Potency in [6] was 20.4 µM (active) and 7.96 µM (active); in [7], 25.7 µM (active) and 7.96 µM (active).
Take `CCCCCCCCCCCOC(=O)c1ccccc1C(=O)OCCCCCCCCCCC`: the Potency result in [1], in test [2], in [3], in test [4], in test [5] and in [6] was “inactive” throughout. Besides, the Potency result in test [7], in [10], in [8] and in test [9] was “inactive” each time.
In the case of `CCOc1cc(C=O)ccc1O`, the Potency entry in [1], in test [2], in test [3], in test [4], in test [5] and in test [6] was “inactive” throughout. For the same compound, the Potency entry in test [7], in [8] and in [9] was “inactive” in each case.
In the case of `C=CCc1ccc(OC)cc1`, the Potency result in test [1], in test [2], in test [3], in [4], in test [6] and in [7] was “inactive” throughout. Moreover, in test [8], the Potency entry is “inactive”. Further, in test [5], the Potency is 5.47 µM (active) and inactive.
Take `Cc1ccccc1[N+](=O)[O-]`: the Potency result in test [1], in [2], in test [3], in test [4], in [5] and in test [6] was “inactive” in each case. The Potency result in test [7], in test [8] and in [9] was “inactive” throughout.
On to `C#CCOS(=O)OC1CCCCC1Oc1ccc(C(C)(C)C)cc1` (stereo unspecified), for which the Potency entry in test [1], in test [2], in test [3] and in test [4] was “inactive” in each case. The Potency in test [5] is 22.5 µM (active) and 22.4 µM (active); in test [6], 895 nM (active) and 710 nM (active); in test [7], 503 nM (active) and 502 nM (active); in test [10], 8.95 µM (active) and 8.94 µM (active); in [9] it was 1.59 µM (active) and 2.83 µM (active).
Take `CCCCCCCCC(=O)NCc1ccc(O)c(OC)c1`: the Potency entry in [1], in test [2], in [3], in test [4] and in test [8] was “inactive” throughout. In addition, the Potency in test [5] was 31.7 µM (active) and 17.4 µM (active); in [6], 4.9 µM (active); in test [7] it was 2.52 µM (active) and 2.45 µM (active).
With `O=C(CCl)c1ccccc1`, the Potency result in test [1], in test [2], in [3], in [4], in [10] and in test [8] was “inactive” each time. Besides, in [9], the Potency result was “inactive”. For the same compound, the Potency in test [5] was 32.1 µM (active) and 31.7 µM (active); in [6], 57.2 µM (active); in test [7], 40.5 µM (active) and inactive.
With `CNC(=O)N(C)c1nnc(C(C)(C)C)s1`, the Potency result in [1], in [2], in test [3], in [4], in [5] and in [7] was “inactive” in each case. For the same compound, the Potency entry in test [8] and in test [9] was “inactive” in each case. For the same compound, the Potency in [6] is 39.9 µM (active) and inactive.
`Cc1c(COC(=O)[C@@H]2[C@H](/C=C(\Cl)C(F)(F)F)C2(C)C)cccc1-c1ccccc1`: the Potency result in test [1], in [2], in test [3], in [4], in test [5] and in test [8] was “inactive” throughout. Also, the Potency result in test [9] was “inactive”. Also, the Potency in test [6] is 7.79 µM (active) and 8.91 µM (active); in test [7], 19.6 µM (active) and 11.2 µM (active).
Turning to `CCC(C)(C)c1ccc(O)cc1`, the Potency entry in [1], in test [2], in test [3], in [4], in test [5] and in test [6] was “inactive” each time. In addition, the Potency entry in test [8] and in [9] was “inactive” throughout. In addition, the Potency in test [7] is 71.8 µM (active) and 63.3 µM (active).
On to `c1nc[nH]n1`, for which the Potency entry in [1], in [2], in [3], in [4], in [5] and in test [6] was “inactive” throughout. The Potency entry in test [7], in test [8] and in test [9] was “inactive” in each case. In addition, the Potency in [10] is 62 µM (active) and 71 µM (active).
Consider `CCC(C)(c1ccc(O)cc1)c1ccc(O)cc1`, for which the Potency entry in [1], in test [2], in test [3], in test [4], in test [5] and in test [6] was “inactive” throughout. In addition, the Potency entry in [8] was “inactive”. The Potency in [7] is 28.2 µM (active) and 22.4 µM (active); in test [9], 10 µM (active) and 15.9 µM (active).
Regarding `CCC(CC)Nc1c([N+](=O)[O-])cc(C)c(C)c1[N+](=O)[O-]`, the Potency result in test [1], in [2], in test [3], in test [4], in test [5] and in [8] was “inactive” throughout. Also, the Potency is 36.1 µM (active) and 10 µM (active) in test [6]; 32.1 µM (active) and 25.2 µM (active) in [7].
As to `CCCCN(CCCC)N=O`, the Potency result in [1], in test [4], in [5], in [7], in test [10] and in test [8] was “inactive” each time. Besides, the Potency entry in [9] was “inactive”. The Potency in test [2] was 34.1 µM (active) and inactive; in [3] it was 12.1 µM (active) and inactive; in test [6], 60.7 µM (active) and inactive.
Regarding `COP(=O)(OC)OC`, the Potency result in test [1], in test [2], in test [3], in test [4], in [5] and in [8] was “inactive” each time. Further, the Potency in [6] was 9.01 µM (active) and inactive; in test [7] it was 32 µM (active) and inactive; in test [9], 16 µM (active) and inactive.
As to `CCCCN(CC)c1c([N+](=O)[O-])cc(C(F)(F)F)cc1[N+](=O)[O-]`, the Potency entry in test [1], in test [2], in [3], in [4], in test [5] and in test [9] was “inactive” each time. The Potency in test [6] is 72.1 µM (active) and 20 µM (active); in test [7] it was 31.7 µM (active); in [10], 22.4 µM (active).
